In the library only some 19% were active in any assay of this set; here they are far more common.
ELG1 repair inh – qHTS screen for small molecules that inhibit ELG1-dependent DNA repair in human embryonic kidney (HEK293T) cells expressing luciferase-tagged ELG1; Potency, µM (top dose mostly 46.1 µM), without a hit: at the highest dose activity change, negative = inhibition, most hits filed as inhibitors; 330,000 compounds, 2.3% hits; HEK293T ELG1-luciferase reporter, luminescence, 16 h; DNA damage induced by 5-fluorouridine; also: potency is read from the fitted curve at half-maximal effect; nearly all actives have a fitted effect of over 55% in size
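Reporter activity after DNA damage by 5-fluorouridine is monitored. Compound-treated cells incubate 16 hr at 37 °C, then ONE-Glo is added for 30 min before luminescence reading.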
DT40 TDP1 CPT – qHTS for Inhibitors of human tyrosyl-DNA phosphodiesterase 1 (TDP1): qHTS in cells in presence of CPT; chicken DT40 Tdp1-/-;hTDP1 cells + 20 nM CPT, ATP luminescence, 48 h; AID 686979, 2013; 420,000 compounds, 12% hits; Potency, µM (highest dose often 46.2 µM), inactives show at the top dose activity change, negative = growth inhibition, usual class: inhibitors; also: potency is read from the fitted curve at half-maximal effect; nearly all actives have a fitted effect of over 55% in size
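Chicken DT40 Tdp1-/- cells complemented with human TDP1, 400 cells/well, exposed to compounds plus 20 nM camptothecin for at least 48 h at 37 C; viability read as ATP content by CellTiter-Glo luminescence.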
IL1B secr inh – qHTS for Inhibitors of Inflammasome Signaling: IL-1-beta AlphaLISA Primary Screen | AID 743279, 2014 | 360,000 compounds, 4.7% hits | activity change, % at 57.5 µM | THP-1 LPS/ATP IL-1B secretion, AlphaLISA, 16 h; active compounds read low; in the data active = activity change below about -50%; inconclusive = mostly about -30% to -49%
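THP-1 cells pretreated 1 hr with compounds (up to 57.5 uM final), then stimulated with LPS (250 ng/mL final) plus ATP (1.25 mM final); secreted IL-1B measured by AlphaLISA after 16 hr, decreased signal indicating inhibition.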
HT1080 IDH1KD tx – qHTS for induction of synthetic lethality in tumor cells producing 2HG: qHTS for the HT-1080-IDH1KD cell line; HT-1080 IDH1 knockdown viability, ATP luminescence, 48 h; Potency, µM (titrated, usually from 46.1 µM), inactives show top-dose activity, negative = toxicity, most hits filed as cytotoxic; 360,000 compounds, 2% hits; AID 686971, 2013;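 also: potency is read from the fitted curve at half-maximal effect; 0% = DMSO wells and -100% = cell-free medium wells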
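After a 2 h attachment period, IDH1KD HT-1080 cells took pin-transferred compound for 48 h at 37 °C; ATP-based luminescence after 10 min room-temperature reagent incubation reported viability.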
DT40 TDP1 no CPT – qHTS for Inhibitors of human tyrosyl-DNA phosphodiesterase 1 (TDP1): qHTS in cells in absence of CPT; DT40 Tdp1-/- hTDP1 cells, no CPT, ATP luminescence, 48 h; Potency, µM (highest dose often 46.2 µM), inactives show at the top dose activity change, negative = growth inhibition, usual class: inhibitors; 420,000 compounds, 15% hits; also: potency is read from the fitted curve at half-maximal effect; nearly all actives have a fitted effect of over 55% in size
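Readout: luminescence from CellTiter-Glo after 30 min in the dark at RT. Cells: DT40 Tdp1-/- with stable hTDP1, 400/well. Exposure: compounds alone, ≥48 hr, 37 °C.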
HT1080NT lethal – qHTS for induction of synthetic lethality in tumor cells producing 2HG: qHTS for the HT-1080-NT fibrosarcoma cell line | HT-1080-NT fibrosarcoma viability, CellTiter-Glo ATP luminescence, 48 h | Potency, µM (top dose mostly 46.1 µM), without a hit: at the top dose activity, negative = less viability, usual class: cytotoxic | 360,000 compounds, 1.6% hits;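 also: NT is the 2HG producing partner of a matched IDH1 knockdown line; potency is read from the fitted curve at half-maximal effect; 0% = DMSO-treated cells and -100% = media-only wells without cells; nearly all actives have a fitted effect of over 55% in size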
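Fibrosarcoma NT cells, 750 per well in 5% FBS RPMI, were exposed to compound for 48 hours. Viability: CellTiter-Glo luminescence.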
An asterisk follows results filed as active; i = inactive; ? = inconclusive; . = not tested or not shown; [ ] = another dose, or the depositor's remark. Unless noted, calls follow the shape of the dose curve; as a rule, active = well fitted curve in the direction sought with a large enough effect; inconclusive = small, poorly fitted or top-dose-only effect, or another doubt; inactive = no such curve, though single readings can be large; an effect the other way counts as inactive or inconclusive. Unless noted, % is scaled to controls: 0 for no effect and ±100 for the full control effect.

SMILES | ELG1 repair inh | DT40 TDP1 CPT | IL1B secr inh | HT1080 IDH1KD tx | DT40 TDP1 no CPT | HT1080NT lethal
Cn1c(SCC(=O)N2CCOCC2)ncc(C(=O)Nc2ccccc2)c1=O | . | ? | . | . | -25% | .
COC(=O)c1c(-c2c(Cl)cccc2Cl)noc1NC(=O)NN1CCCCC1 | ? | ? | . | ? | 16µM* | ?
CCOC(=O)c1ccc(NC(=O)CSc2nc3c(c(=O)n2C)SC(C)C3)cc1 (stereo not drawn) | 21µM* | 18µM* | 16 | -3% | 26µM* | 3%
CCOC(=O)c1cccc(NC(=O)C2CCCO2)c1 (stereo not drawn) | 13% | -5% | -16 | 13% | 5% | 7%
O=[S+]([O-])([O-])c1ccc2c(c1)cc([S+](=O)([O-])[O-])c1nn(-c3ccc(/C=C/c4ccc(-n5nc6c([S+](=O)([O-])[O-])cc7cc([S+](=O)([O-])[O-])ccc7c6n5)cc4[S+](=O)([O-])[O-])c([S+](=O)([O-])[O-])c3)nc12 | . | 9% | . | . | 0% | .
Cn1c(=O)c2sccc2n(Cc2cccc(Br)c2)c1=O | 1% | 12µM* | 8 | -5% | ? | 2%
CCCC(=O)N1CCC1(C)C(=O)NS(=O)(=O)c1ccc(OC)cc1 (stereo not drawn) | . | ? | 1 | 29% | 10% | 11%
CC(C)C(=O)n1nc(-c2cccnc2)nc1NCc1cccs1 | -10% | -6% | -1 | -2% | -10% | 15%
Cc1ccc(S(=O)(=O)N2CCOCC2)cc1C(=O)Nc1nc2ccccc2[nH]1 | 8% | -15% | 10 | 2% | ? | 3%
COc1ccc(C(=O)OCC2CC(c3ccccc3)=NO2)cc1OC (stereo not drawn) | 13% | 23µM* | -13 | 11% | ? | 11%
Cc1ccccc1-c1nc(C#N)c(N2CCCCC2)o1 | 21% | 1% | ? | 23% | 7% | 7%
O=C(O)c1cc([N+](=O)[O-])ccc1-c1ccc([N+](=O)[O-])cc1C(=O)O | . | 2% | ? | 17% | 3% | 9%
CC1(C(=O)NS(=O)(=O)c2ccc(F)cc2F)CCN1C(=O)c1cccc(F)c1 (stereo not drawn) | . | -11% | 24 | 24% | -2% | ?
CC(Sc1nccn1C)C(=O)c1c(N)n(C)c(=O)n(C)c1=O (stereo not drawn) | 1% | -3% | 11 | -2% | -1% | 1%
O=C(c1ccc(Cl)c(S(=O)(=O)N2CCOCC2)c1)N(Cc1nnc(-c2ccccc2Cl)o1)C1CC1 | ? | 21µM* | -9 | -1% | 15µM* | -3%
O=C1CC(=O)Nc2cc(S(=O)(=O)N3CCOc4ccc(Cl)cc43)ccc2N1 | 4% | ? | 16 | -14% | ? | -18%
CSc1cccc(NC(=O)OC2CCCCCCCCCCC2)c1 | -5% | ? | -7 | 11% | 21µM* | 5%
COCCCNc1ncnc2c1sc1nc(-c3ccco3)c3c(c12)CC(C)(C)OC3 | ? | ? | -14 | ? | 15µM* | ?
C=CCn1c(SCC(=O)N2CCc3ccccc3C2)nc2ccccc2c1=O | -30% | ? | 13 | -12% | 18µM* | 0%
CC(=O)/C(N=Nc1ccc(C(=O)O)cc1[N+](=O)[O-])=C(\C)O | 5% | -1% | -6 | -3% | 11% | 0%
COc1ccc(CN(C2CCCC2)S(=O)(=O)c2ccc(-n3cnnn3)cc2)cc1OC | ? | -21% | -6 | -3% | ? | 0%
COCCCNC(=O)CSc1nc2cc3c(cc2c(=O)n1CCCCCC(=O)NCc1ccc(OC)cc1)OCO3 | . | -8% | . | . | -22% | .
CCN1CCN(c2ncc3c(n2)CCN(Cc2ccc(OC)c(OC)c2)C3)CC1 | . | -8% | . | . | -14% | .
O=C(Cc1ccsc1)NNC(=O)c1ccccc1O | 4% | ? | 45 | ? | ? | ?
CSc1ccccc1NC(=O)CCS(=O)(=O)c1nc(-c2ccc3c(c2)OCO3)cc(C(F)(F)F)n1 | . | 8.2µM* | . | . | 18µM* | .
SMILES | ELG1 repair inh | DT40 TDP1 CPT | IL1B secr inh | HT1080 IDH1KD tx | DT40 TDP1 no CPT | HT1080NT lethal
CO[C@H]1[C@H](NC(=O)c2ccncc2)c2ccccc2C12CCN(C(=O)c1ccoc1)CC2 | . | 17%[9.04 µM] | . | . | 4% | .
Cc1ccc(-c2noc(-c3ccccc3NC(=O)C3CC(=O)N(c4cccc(C)c4)C3)n2)cc1 (stereo not drawn) | . | -10% | . | . | -2% | .
O=C(CN1C(=O)NC(c2ccccc2)(c2ccccc2)C1=O)N1CCN(c2ccccc2F)CC1 | -11% | ? | ? | -6% | 4.1µM* | -27%
COc1ccc(CNc2ncnc3cc(Cl)ccc23)cc1OC | ? | ? | 0 | -23% | 13µM* | -18%
Cc1cc(/N=C/C=C2\N(C)c3ccccc3C2(C)C)n(CCC#N)n1 | ? | 5.8µM* | -90* | 3%[9.24 µM] | 4.6µM* | ?
O=S(=O)(Nc1nc2ccccc2nc1Nc1ccc2c(c1)OCO2)c1ccc(F)cc1 | -9% | 18µM* | 15 | 1% | 13µM* | 4%
CC1=CC(=C(c2ccc(N)cc2)c2ccc(N)cc2)C=CC1=N | . | 2.7µM* | . | . | 3µM* | .
COc1ccc(CNCc2ccncc2)cc1OC | ? | -9% | 15 | 20% | 1% | 16%
C[C@H]1CN=C(Nc2ccccc2)N1CCCC1CCCC1 | ? | 18µM* | ? | -9% | 16µM* | -12%
O=C(Nc1ccc2nc(C3CC3)n(Cc3ccc(F)cc3)c(=O)c2c1)c1ccco1 | ? | 20µM* | -51* | -18% | ? | -13%
COc1cccc(-c2cc(C(=O)N3CC4(C)CC3CC(C)(C)C4)no2)c1 (stereo not drawn) | ? | ? | -8 | ? | 21µM* | -4%
CCCCn1c(N)c(N(CC(C)C)C(=O)CCN2C(=O)C3CC=CCC3C2=O)c(=O)[nH]c1=O (stereo not drawn) | . | -3% | -1 | -3% | 1% | -1%
Oc1cccc(Nc2nc(N3CCOCC3)nc(N3CCOCC3)n2)c1 | ? | 5.2µM* | -22 | ? | 8.2µM* | -12%
COc1cccc(-c2nc(CS(=O)(=O)CC(=O)Nc3c(C)cc(C)cc3C)c(C)o2)c1 | . | 18µM* | . | . | 23µM* | .
Cc1cccc(C)c1Nc1nnc(SCC(=O)Nc2cc(S(=O)(=O)N3CCCCC3)ccc2Cl)s1 | ? | ? | i | 7% | 21µM* | 8%

From PubChem BioAssay
